Laboratory results taken from the supplement of paper PMC10646978.
± gives the standard deviation.

Experiments:
Details in all cases: modulator concentration 10 µM
[1] = system: RAW-Dual (murine macrophage reporter line); assay: NF-kB reporter (SEAP) activity fold change vs agonist alone; higher = enhanced NF-kB activity
Procedure, shortened: (§1)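 In 384-well plates holding 50 000 RAW-Dual murine macrophage reporter cells per well, compound at 10 μM final was pre-incubated for 1 hour at 37 °C, after which a PRR agonist was added overnight. Supernatant SEAP read with QUANTI-Blue at 620 nm absorbance reported NF-κB, and Lucia luciferase read with QUANTI-Luc luminescence reported IRF. Fold change values come from dividing each reporter signal by the mean of agonist-only control wells on the same plate, averaged over replicate plates with propagated errors.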

[2] = system: RAW-Dual (murine macrophage reporter line); assay: IRF reporter (Lucia luciferase) activity fold change vs agonist alone; higher = enhanced IRF activity
Procedure, shortened: as §1

[3] = system: RAW-Dual (murine macrophage reporter line); assay: viability score (confluency relative to resting cells, overnight) (fraction); higher = more viable, active = viable (0.7 or more)
Procedure, shortened: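 Confluency was the readout: RAW-Dual macrophages were imaged with IncuCyte after an overnight exposure to compound at 10 μM final. IncuCyte software produced two masks over all imaged wells. The viability score expresses confluency against resting cells, and both masks had to exceed 70% of resting cells for a compound to meet the cutoff.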

[4] = agonist: CpG ODN 1826 0.5 ug/mL

SMILES | NF-kB reporter [1, 4] | NF-kB reporter ([1]; agonist: LPS 0.1 ug/mL) | NF-kB reporter ([1]; agonist: MPLA […]) | IRF reporter ([2]; agonist: 3'3'-cGAMP 10 ug/mL) | IRF reporter ([2]; agonist: LPS 0.1 ug/mL) | IRF reporter ([2]; agonist: MPLA […]) | viability score [3]
CCc1ccccc1N(CC(=O)Nc1ccc(Cl)cc1C)S(C)(=O)=O | 0.842 ± 0.087 | 1.05 ± 0.068 | 0.893 ± 0.047 | 0.88 ± 0.12 | 1.08 ± 0.14 | 0.876 ± 0.18 | 1 (active)
N#CC1=C(NC(=S)NC(=O)c2ccccc2)c2ccccc2CC12CCCC2 | 0.535 ± 0.03 | 0.918 ± 0.07 | 0.717 ± 0.042 | 0.792 ± 0.033 | 1.63 ± 0.1 | 1.26 ± 0.2 | 0.982 (active)
Cc1oncc1C(=O)Nc1ccc(C(F)(F)F)cc1 | 2.06 ± 0.4 | 1.1 ± 0.16 | 1.09 ± 0.071 | 1.31 ± 0.045 | 1.12 ± 0.29 | 2.03 ± 0.2 | 0.357 (inactive)
CCOc1nc2cccc(C(=O)O)c2n1Cc1ccc(-c2ccccc2-c2nn[nH]n2)cc1 | 1.09 ± 0.15 | 1.17 ± 0.38 | 0.976 ± 0.054 | 0.907 ± 0.069 | 1.26 ± 0.31 | 0.98 ± 0.13 | 1.01 (active)
CC(C)(C)C(=O)NCc1cccnc1-c1cccnc1 | 0.968 ± 0.052 | 1.02 ± 0.1 | 0.892 ± 0.047 | 0.972 ± 0.052 | 0.982 ± 0.061 | 0.97 ± 0.13 | 1.01 (active)
COc1ccc(CCNc2cc(C)nc3cc(-c4ccc(OC)c(OC)c4)nn23)cc1OC | 1.18 ± 0.067 | 1.13 ± 0.086 | 1.27 ± 0.035 | 0.733 ± 0.026 | 0.978 ± 0.073 | 1.13 ± 0.11 | 1 (active)
COc1c(O)cc(O)cc1O | 1.03 ± 0.095 | 1.08 ± 0.057 | 1.1 ± 0.047 | 1.07 ± 0.069 | 0.985 ± 0.078 | 1.02 ± 0.17 | 0.996 (active)
c1ccc(CCn2c3ccccc3c3nnc(SCCN4CCOCC4)nc32)cc1 | 0.859 ± 0.067 | 0.912 ± 0.11 | 1.01 ± 0.091 | 0.697 ± 0.042 | 1.2 ± 0.13 | 1.33 ± 0.18 | 1.01 (active)
O=c1cc(O)c(Cl)c[nH]1 | 0.953 ± 0.11 | 0.952 ± 0.15 | 1 ± 0.052 | 1.01 ± 0.12 | 0.925 ± 0.033 | 0.839 ± 0.13 | 0.996 (active)
NC(=O)C1CCCc2c1[nH]c1ccc(Cl)cc21 (configuration not stated) | 1.07 ± 0.15 | 1.1 ± 0.14 | 0.878 ± 0.05 | 0.959 ± 0.044 | 1.19 ± 0.25 | 1.24 ± 0.098 | 0.959 (active)
CSc1nnc(CSc2nc(C)cc(C)n2)n1-c1cccc(C(F)(F)F)c1 | 0.958 ± 0.041 | 0.862 ± 0.071 | 1.17 ± 0.07 | 0.961 ± 0.053 | 1.36 ± 0.34 | 1.37 ± 0.44 | 0.953 (active)
CC1C(C#N)=C(N)OC2=C1C(=O)CC(C)(C)C2 (configuration not stated) | 1.01 ± 0.083 | 0.965 ± 0.12 | 0.96 ± 0.09 | 0.917 ± 0.072 | 1.28 ± 0.23 | 1.47 ± 0.35 | 1.02 (active)
NNC(=O)c1ccncc1 | 1.51 ± 0.21 | 1.33 ± 0.21 | 1.31 ± 0.14 | 0.91 ± 0.028 | 1.42 ± 0.12 | 1.11 ± 0.14 | 0.999 (active)
CCc1cc2c(-c3ccccc3)cc(=O)oc2cc1OC(C)=O | 0.702 ± 0.12 | 1.09 ± 0.088 | 0.886 ± 0.085 | 0.974 ± 0.069 | 1.07 ± 0.3 | 1.07 ± 0.21 | 1 (active)
O=C(NN=Cc1c(O)ccc2ccccc12)c1ccccc1Br | 1.43 ± 0.11 | 1.24 ± 0.091 | 1.14 ± 0.092 | 0.612 ± 0.1 | 1.05 ± 0.074 | 0.873 ± 0.057 | 0.989 (active)
CN(CC(=O)O)c1nc2ccc(OC(F)(F)F)cc2s1 | 0.821 ± 0.15 | 1.03 ± 0.13 | 0.736 ± 0.064 | 0.892 ± 0.048 | 0.941 ± 0.17 | 0.952 ± 0.14 | 1.01 (active)
O=[N+]([O-])c1ccc(CSc2nc3cccnc3[nH]2)cc1 | 1.17 ± 0.19 | 0.949 ± 0.12 | 0.905 ± 0.077 | 0.935 ± 0.028 | 1.16 ± 0.12 | 1.22 ± 0.2 | 1.01 (active)
CCCCSc1nnc2c(n1)OC(c1cccc(O)c1)Nc1ccc(Br)cc1-2 (configuration not stated) | 0.765 ± 0.063 | 0.954 ± 0.073 | 0.996 ± 0.14 | 0.644 ± 0.031 | 0.931 ± 0.065 | 0.866 ± 0.075 | 1.02 (active)
CCCCNC(=O)Cc1ccc(Br)cc1 | 0.947 ± 0.15 | 0.904 ± 0.11 | 0.913 ± 0.11 | 0.986 ± 0.052 | 1.29 ± 0.25 | 1.4 ± 0.33 | 0.989 (active)
CN(C)CCC=C1c2ccccc2C=Cc2ccccc21.Cl | 0.43 ± 0.079 | 1.25 ± 0.15 | 1.13 ± 0.069 | 0.406 ± 0.019 | 1.61 ± 0.14 | 1.18 ± 0.13 | 0.918 (active)
Cc1ccc(-c2cc(-c3ccccc3)nc(NN=Cc3ccc(F)cc3)n2)cc1 | 0.961 ± 0.17 | 1.23 ± 0.1 | 0.988 ± 0.13 | 1.02 ± 0.051 | 1.15 ± 0.11 | 1.48 ± 0.27 | 0.959 (active)
CC(C)N1CCN(c2ccc(OC[C@H]3CO[C@](Cn4cncn4)(c4ccc(Cl)cc4Cl)O3)cc2)CC1 | 1.04 ± 0.078 | 1.15 ± 0.077 | 1.08 ± 0.027 | 0.832 ± 0.048 | 1.05 ± 0.042 | 1.02 ± 0.11 | 0.997 (active)
O=C1NC(=O)C(=Cc2ccc(-c3cccc(Cl)c3)o2)S1 | 0.774 ± 0.36 | 0.761 ± 0.064 | 0.776 ± 0.064 | 0.747 ± 0.032 | 1.13 ± 0.14 | 1.2 ± 0.16 | 0.943 (active)
CCc1c(C)c2ccc(OCC(C)=O)c(C)c2oc1=O | 0.936 ± 0.21 | 0.984 ± 0.098 | 0.938 ± 0.098 | 0.942 ± 0.068 | 1.27 ± 0.3 | 1.2 ± 0.13 | 0.991 (active)
Cc1cccc(N(CC(=O)Nc2ccc3c(c2)OCO3)S(C)(=O)=O)c1 | 0.716 ± 0.06 | 0.934 ± 0.068 | 1 ± 0.098 | 0.784 ± 0.04 | 1.19 ± 0.071 | 1.22 ± 0.13 | 1.02 (active)
COc1ccc(-c2[nH]c(-c3cccc(OC)c3)nc2SCC(=O)NC2CCCC2)cc1 | 0.849 ± 0.074 | 1.13 ± 0.056 | 1.91 ± 0.15 | 0.438 ± 0.026 | 0.824 ± 0.044 | 1.85 ± 0.14 | 1 (active)
